Measurements reported in PubChem BioAssay.
Calls of active or inactive are those of the source. Unless noted, how the calls were made is not given here.

Key:
[1] = system: XIP peptide (Xip251-270) binding; experiment: XIP fragment 251-270 binding compounds – biochemical, small-molecule microarray, fluorescence 635/667 nm, 0.1 µg/mL protein, primary screen (AID 1182); settings: fluorescent protein binding, 635 nm, higher = more signal, called active from +8 up or from −8 down
[2] = system: XIP peptide (Xip251-270); experiment: compounds binding XIP fragment 251-270 – biochemical, small-molecule microarray, fluorescence 635/667 nm, 0.5 µg/mL protein, primary screen (AID 1183); settings: fluorescence 635 nm, higher = more signal
[3] = blood-stage malaria parasite viability loss – strain 3D7, DAPI fluorescence, 100 nL, primary screen (AID 1184);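 further: parasites grown inside human red blood cells in medium with human serum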; settings: P. falciparum 3D7 growth, 3 d, higher = more signal
[4] = target: Homeobox protein Hox-A13 (Mus musculus) (UniProt Q62424); experiment: disruptors of Hoxa13 oligonucleotide interaction – biochemical, fluorescence polarization, labeled oligonucleotide, primary screen (AID 1185); settings: Hoxa13:DNA binding, 15 min, higher = more signal, called active from +8 up or from −8 down
Chain of Homeobox protein Hox-A13 (Mus musculus) (Q62424 whole entry, looked up): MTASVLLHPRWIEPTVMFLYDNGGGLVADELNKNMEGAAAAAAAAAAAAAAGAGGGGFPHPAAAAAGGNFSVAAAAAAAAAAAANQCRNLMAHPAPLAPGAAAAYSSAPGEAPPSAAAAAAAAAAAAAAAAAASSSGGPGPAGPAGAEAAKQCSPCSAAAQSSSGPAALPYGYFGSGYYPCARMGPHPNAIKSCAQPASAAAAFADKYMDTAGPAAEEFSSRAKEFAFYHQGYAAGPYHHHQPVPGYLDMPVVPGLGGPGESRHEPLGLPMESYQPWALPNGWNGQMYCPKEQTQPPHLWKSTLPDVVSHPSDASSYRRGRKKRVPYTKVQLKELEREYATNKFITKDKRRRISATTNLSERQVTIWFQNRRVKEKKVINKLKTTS

[5] = blockers of DNA damage checkpoint Chk1 activation – imaging, HeLa, hydroxyurea, phospho-Chk1 antibody, percent positive cells, primary screen (AID 1186); settings: hydroxyurea-induced phospho-Chk1 immunofluorescence imaging, higher = more signal
[6] = blockers of DNA damage checkpoint Chk1 activation – imaging, HeLa, hydroxyurea, phospho-Chk1 nuclear intensity, primary screen (AID 1187); settings: hydroxyurea-induced phospho-Chk1 immunofluorescence imaging, higher = more signal

Which composite z-score [1] does the source give for [N-]=[N+]=Nc1ccccc1C[C@@]1(C(=O)O)N=C(c2ccc(OCCCO)cc2)O[C@@H]1c1ccccc1N=[N+]=[N-] here?
Its composite z-score is 0.0588 (inactive).

What about the composite z-score [2] of the same compound?
Its composite z-score is 0.736.

And the z-score [3]?
Its z-score is -1.74.

What about the z-score [4] of the same compound?
Its z-score is -5.17 (inactive).

What about the z-score [5] of the same compound?
The z-score was -0.267 (inactive).

And the z-score [6]?
The z-score was -0.317 (inactive).

With COC(=O)C1=CC(CCCO)=CC(c2ccc(CN3CCCC3)cc2)N(Cc2cc3c(cc2Br)OCO3)C=C1C(=O)OC (stereo not given) as the compound, how does the composite z-score [1] read?
Its composite z-score is 2.27 (inactive).

And the composite z-score [2]?
Its composite z-score is 0.727.

And the z-score [3]?
Its z-score is -1.41.

And the z-score [4]?
Its z-score is -3.44 (inactive).

What about the z-score [5] of the same compound?
Its z-score is 0.119 (inactive).

What about the z-score [6] of the same compound?
Its z-score is 0.656 (inactive).

With C=C(/C(=C/C[C@@H](OC(C)=O)c1ccc(CO)o1)c1cc(C(=O)OC)ccc1OC)C(C)C as the compound, how does the composite z-score [1] read?
The composite z-score was 0.698 (inactive).

And the composite z-score [2]?
The composite z-score was 0.135.

And the z-score [3]?
Its z-score is -0.485.

And the z-score [4]?
Its z-score is -4.95 (inactive).

What about the z-score [5] of the same compound?
Its z-score is 0.623 (inactive).

What about the z-score [6] of the same compound?
Its z-score is 0.273 (inactive).

What does the source list for COCCOC(=O)N1C(=O)[C@@]2(c3cc(C#CCCO)ccc31)[C@H](c1ccccc1OCCO)N1[C@H](c3ccccc3)[C@H](c3ccccc3)OC(=O)[C@H]1[C@@H]2C(=O)N1CCCCCCC1?
composite z-score [1]: 0.783 (inactive); composite z-score [2]: 0.759; z-score [3]: -2.25; z-score [4]: 3.84 (inactive); z-score [5]: -0.304 (inactive); z-score [6]: -0.387 (inactive)

For CN1C(=O)C2C=CC(C(O)c3cc(C(F)(F)F)cc(C(F)(F)F)c3)N(NC(=O)OC(C)(C)C)C2C1=O (stereo not given), which composite z-score [1] is on record?
The composite z-score was 1.07 (inactive).

And the composite z-score [2]?
The composite z-score was 0.623.

And the z-score [3]?
The z-score was -1.32.

And the z-score [4]?
The z-score was -5.04 (inactive).

What about the z-score [5] of the same compound?
The z-score was 0.0279 (inactive).

And the z-score [6]?
Its z-score is 0.275 (inactive).

For CCc1cccc(NC(=O)O[C@H]2[C@H](OC(=O)Nc3ccccc3)[C@H](OC(=O)Nc3ccccc3)[C@@H](OC)O[C@@H]2CO)c1, which composite z-score [1] is on record?
The composite z-score was 1.54 (inactive).

And the composite z-score [2]?
The composite z-score was 0.829.

What about the z-score [3] of the same compound?
Its z-score is -1.49.

And the z-score [4]?
Its z-score is -5.74 (inactive).

And the z-score [5]?
The z-score was 0.156 (inactive).

And the z-score [6]?
Its z-score is 0.628 (inactive).

What does the source list for C#C[C@@H](CC)O[Si](C#CCCCC#N)(C(C)C)C(C)C?
composite z-score [1]: 1.09 (inactive); composite z-score [2]: 0.261; z-score [3]: -0.574; z-score [4]: -1.27 (inactive); z-score [5]: 0.33 (inactive); z-score [6]: 0.0685 (inactive)

Which composite z-score [1] does the source give for C=CCNC(=O)[C@H]1[C@@H]2C(=O)O[C@@H](c3ccccc3)[C@@H](c3ccccc3)N2[C@@H](c2ccc(O)cc2)[C@]12C(=O)N(C(=O)OCCOC)c1ccc(C#CCC(C(=O)OC)C(=O)OC)cc12 here?
Its composite z-score is 2.8 (inactive).

And the composite z-score [2]?
Its composite z-score is 0.761.

What about the z-score [3] of the same compound?
Its z-score is -2.07.

What about the z-score [4] of the same compound?
The z-score was -0.414 (inactive).

What about the z-score [5] of the same compound?
Its z-score is -0.0546 (inactive).

What about the z-score [6] of the same compound?
Its z-score is -0.0093 (inactive).

For COc1ccc(C#Cc2ccc3c(c2)[C@]2(C(=O)N3)[C@H](C(=O)Nc3nc4ccccc4s3)[C@H]3C(=O)O[C@H](c4ccccc4)[C@H](c4ccccc4)N3[C@@H]2c2ccccc2OCCO)cc1, which composite z-score [1] is on record?
The composite z-score was 0.416 (inactive).

What about the composite z-score [2] of the same compound?
The composite z-score was 0.598.

And the z-score [3]?
The z-score was -2.21.

What about the z-score [4] of the same compound?
Its z-score is -0.889 (inactive).

What about the z-score [5] of the same compound?
Its z-score is -0.347 (inactive).

And the z-score [6]?
The z-score was -0.392 (inactive).

With CO[C@H]1O[C@H](CO)[C@@H](OC(=O)Nc2ccc(C#N)cc2)[C@@H]2OC(=O)[C@H](Cc3cccc(Br)c3)C/C=C/C[C@@H](Cc3cccc(Br)c3)C(=O)O[C@@H]12 as the compound, how does the composite z-score [1] read?
Its composite z-score is 0.685 (inactive).

And the composite z-score [2]?
Its composite z-score is 0.254.

What about the z-score [3] of the same compound?
Its z-score is -1.47.

And the z-score [4]?
The z-score was 1.1 (inactive).

What about the z-score [5] of the same compound?
The z-score was -0.353 (inactive).

What about the z-score [6] of the same compound?
The z-score was -0.388 (inactive).

For O=C1O[C@H](c2ccccc2)[C@H](c2ccccc2)N2[C@H]1[C@@H](C(=O)N1CCCCCCC1)[C@]1(C(=O)Nc3ccc(C#CC4(O)CCCCCC4)cc31)[C@H]2c1ccc(O)cc1, which composite z-score [1] is on record?
Its composite z-score is 1.81 (inactive).

What about the composite z-score [2] of the same compound?
Its composite z-score is 0.466.

And the z-score [3]?
The z-score was -0.372.

And the z-score [4]?
Its z-score is 1.68 (inactive).

And the z-score [5]?
The z-score was -0.216 (inactive).

What about the z-score [6] of the same compound?
The z-score was -1.07 (inactive).

Which composite z-score [1] does the source give for COc1cc(C(O)C2C=CC3C(=O)N(Cc4ccccc4)C(=O)C3N2n2cnnc2)cc(OC)c1OC (stereo not given) here?
The composite z-score was 0.494 (inactive).

What about the composite z-score [2] of the same compound?
Its composite z-score is 0.435.

What about the z-score [3] of the same compound?
Its z-score is 0.551.

And the z-score [4]?
Its z-score is -1.38 (inactive).

What about the z-score [5] of the same compound?
The z-score was 0.102 (inactive).

What about the z-score [6] of the same compound?
Its z-score is 0.263 (inactive).

For C=C[C@@H](C)[C@H](O)c1ccc(OCCO)cc1, which composite z-score [1] is on record?
The composite z-score was 0.313 (inactive).

What about the composite z-score [2] of the same compound?
The composite z-score was 0.0813.

And the z-score [3]?
The z-score was 0.99.

And the z-score [4]?
The z-score was -0.166 (inactive).

And the z-score [5]?
Its z-score is 0.485 (inactive).

And the z-score [6]?
The z-score was 0.739 (inactive).

Which composite z-score [1] does the source give for O=C1C2C=CC(C(O)c3ccc4c(c3)OCO4)N(Nc3ccccc3)C2C(=O)N1c1ccccc1 (stereo not given) here?
Its composite z-score is 0.395 (inactive).

And the composite z-score [2]?
Its composite z-score is 0.795.

And the z-score [3]?
The z-score was -0.214.

What about the z-score [4] of the same compound?
The z-score was -1.49 (inactive).

What about the z-score [5] of the same compound?
The z-score was 0.104 (inactive).

And the z-score [6]?
The z-score was 0.614 (inactive).

For NC(=O)[C@H]1[C@@H]2C(=O)O[C@@H](c3ccccc3)[C@@H](c3ccccc3)N2[C@@H](c2ccc(O)cc2)[C@]12C(=O)Nc1ccccc12, which composite z-score [1] is on record?
Its composite z-score is -0.367 (inactive).

What about the composite z-score [2] of the same compound?
The composite z-score was -0.764.

And the z-score [3]?
Its z-score is 0.428.

And the z-score [4]?
Its z-score is -5.09 (inactive).

And the z-score [5]?
The z-score was -0.154 (inactive).

What about the z-score [6] of the same compound?
The z-score was -0.112 (inactive).
